Source: PubChem
SARS PLpro yeast = inhibitors of SARS-CoV papain-like protease in yeast | actives 0.19% (n = 330,000) | AID 485353 | S. cerevisiae expressing SARS-CoV PLpro, growth rescue | Potency, µM (series often up to 32.9 µM), for inactives: at the top dose activity, positive = growth rescue, usual class: activators; calls by dose curve; note: potency is the fitted concentration of half-maximal effect; 0% is about no effect; nearly all actives have a fitted effect of over 55% in size
Pf growth 48h = inhibits P. falciparum growth in the first generation, 48 h; P. falciparum luciferase growth in erythrocytes, 48 h; Potency, µM (series often up to 28.7 µM), inactives show at the highest dose activity change, negative = inhibition, usual class: inhibitors; actives 5.9% (n = 310,000); AID 504832; note: potency is the fitted concentration of half-maximal effect; % is set by controls: 0 for no effect and ±100 for the full control effect
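Parasite viability was followed by luminescence of a genomically integrated firefly luciferase. Cultures held 0.1% parasitemia at 2% hematocrit (final), incubated under 5% CO2 at 37 C.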
Sm TGR block = inhibitors of Schistosoma mansoni thioredoxin glutathione reductase. purified TGR, DTNB reduction, TNB absorbance 405 nm. actives 3% (n = 360,000). AID 485364. Potency, µM (series often up to 114 µM), without a hit: top-dose activity change, negative = inhibition, most hits filed as inhibitors. Q962Y6; note: potency is the fitted concentration of half-maximal effect; % is set by controls: 0 for no effect and ±100 for the full control effect; nearly all actives have a fitted effect of over 60% in size
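First, TGR (20 nM dispensed) and NADPH were mixed with compound. Second, a 15 min room-temperature incubation followed. Third, further NADPH and then DTNB were added to start the reaction. Finally, TNB absorbance was monitored kinetically.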
HCV inh = inhibitors of hepatitis C virus infection; Huh7.5.1 HCVcc-Cre infection, luciferase reporter, 44 h; Potency, µM (highest dose often 41.8 µM), without a hit: top-dose activity change, negative = inhibition, usual class: inhibitors; actives 3.4% (n = 340,000); AID 651820; note: potency is the fitted concentration of half-maximal effect; % is set by controls: 0 for no effect and ±100 for the full control effect
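Cells (1,000/well) were plated 4 h before compound, then infected with HCVcc-Cre virus (~0.5 moi). After 44 h further culture, infection was read as luciferase luminescence following a 15 min substrate incubation at room temperature.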
HCMV antiviral = human cytomegalovirus inhibition | HFF cells, HCMV-luciferase reporter, 72 h; hits give low values | activity change, negative = inhibition, % at 57.5 µM | actives 4.5% (n = 410,000) | AID 1259415; in the data active = activity change below about -60%; inconclusive = no clear call, values can overlap the other calls; inactive = above about -39%; note: % is set by controls: 0 for no effect and ±100 for the full control effect
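HFF cells seeded 16 h at 37C, treated with compounds, infected with luciferase-reporter HCMV at MOI 1 PFU/cell; luciferase read at 72 h post infection, normalized to buffer-only and Salinomycin controls.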
Pf growth 96h = P. falciparum growth inhibition at 96 hour, primary screen for plastid delayed-death inhibitors; P. falciparum luciferase reporter growth, 96 h; Potency, µM (highest dose often 28.7 µM), without a hit: at the top dose activity change, negative = inhibition, actives largely listed as inhibitors; actives 6.9% (n = 320,000); AID 504834; note: potency is the fitted concentration of half-maximal effect; % is set by controls: 0 for no effect and ±100 for the full control effect
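Infected RBCs, 2% Hct / 0.05% parasitemia final; luciferase-reporter P. falciparum; cpd 96 h, 37 C, 5% CO2; luciferase detection reagent; luminescence.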
* hit, by the source's call; ! = a repeat was not active; [ ] = remark or other dose. A selection: hits, their analogues and other compounds. The true share with any hit is near 15%. Unless noted, calls come from the whole dose curve; as a rule, active = well fitted curve in the direction sought with a large enough effect; inconclusive = small, poorly fitted or top-dose-only effect, or another doubt; inactive = no such curve, though single readings can be large; an effect the other way counts as inactive or inconclusive.

OC[C@@H]1CN(Cc2ccc(-c3ccccc3)cc2)C[C@H](n2cnc3c(NCc4ccncc4)ncnc32)O1 was read as HCMV antiviral -91*.
`CCN(c1cc(C)cc(C)c1)S(=O)(=O)c1nnc(NC(=O)c2ccccc2C)s1` gave Sm TGR block 7% and HCMV antiviral -35.
COc1cccc(-c2nc(NCc3ccccc3)c3ccccc3n2)c1O was read as SARS PLpro yeast -1%, Pf growth 48h 15µM*, Sm TGR block 4%, HCV inh inconclusive, HCMV antiviral -3 and Pf growth 96h inconclusive.
`Cc1csc(NC(=O)c2ccc(Cn3nc(C)c(Br)c3C)o2)n1` gave SARS PLpro yeast -8%, Pf growth 48h inconclusive, Sm TGR block -16%, HCV inh 10µM*, HCMV antiviral -16 and Pf growth 96h inconclusive.
For COc1cc(C(O)c2nc(-c3ccc(F)cc3OC)cs2)ccc1F (centres undefined) the results were HCMV antiviral -32.
NC(=O)c1ccc(NC(=O)CCN=C2NS(=O)(=O)c3ccccc32)cc1 was read as SARS PLpro yeast -7%, Pf growth 48h -13%, Sm TGR block 0%, HCV inh 20%, HCMV antiviral -22 and Pf growth 96h inconclusive.
`Cc1ccc(-n2cc(CN(C)CCc3cn[nH]c3)c(-c3cccc(C)c3)n2)cc1` gave SARS PLpro yeast 1%, Pf growth 48h inconclusive, Sm TGR block 10%, HCV inh 26%, HCMV antiviral inconclusive and Pf growth 96h 3%.
Screening Cc1ccc2cccc(NC(=O)c3ccc(Br)o3)c2n1 returned SARS PLpro yeast 9%, Pf growth 48h -8%, Sm TGR block -28%, HCV inh 10µM*, HCMV antiviral 142 and Pf growth 96h -8%.
Screening CCN(CC)CCNc1c(C)cc(CO)c(Cl)c1C returned HCMV antiviral -26.
Screening CCCCn1c(CNC(=O)C23CC4CC(CC(C4)C2)C3)nnc1SCC(=O)Nc1ccc(F)cc1 returned Sm TGR block -1% and HCMV antiviral 0.
CN(C)c1nc(OCCNC(=O)COc2ccc(Cl)cc2Cl)nc(N(C)C)n1 was read as SARS PLpro yeast 24%, Sm TGR block 1%, HCV inh inconclusive, HCMV antiviral 10 and Pf growth 96h inconclusive.
CCOC(=O)N/N=C/c1ccc(OCCSc2ccc(Cl)cc2)c(OC)c1 was read as SARS PLpro yeast 12%, Pf growth 48h 5.2µM*, Sm TGR block -12%, HCV inh inconclusive, HCMV antiviral 9 and Pf growth 96h 2.1µM*.
For C[C@H](NC(=O)[C@@H]1CSC2c3ccccc3C(=O)N21)C(=O)NCc1c(F)cccc1Cl (some centres undefined) the results were SARS PLpro yeast 0%, Pf growth 48h inconclusive, Sm TGR block 0%, HCV inh -12%, HCMV antiviral 0 and Pf growth 96h 12µM*.
`O=C(c1cc(-c2ccncc2)nc2ccc(Cl)cc12)N1CCN(Cc2ccc3c(c2)OCO3)CC1` gave SARS PLpro yeast -1%, Pf growth 48h inconclusive, Sm TGR block -12%, HCV inh inconclusive, HCMV antiviral 71 and Pf growth 96h 10%.
CCOC(=O)C1=C(C)N(C)C(C)=C(C(=O)OCC)C1c1cccnc1 was read as SARS PLpro yeast -7%, Pf growth 48h inconclusive, Sm TGR block -11%, HCV inh 1%, HCMV antiviral 7 and Pf growth 96h inconclusive.
Cc1ccc(NC(=O)C2(C)CCN2C(=O)CC(c2ccccc2)c2ccccc2)cc1 (centres undefined) was read as HCMV antiviral 13.
COc1ccc(NC(=O)c2ccc3ccccc3n2)cc1S(=O)(=O)N1CCCCC1 was read as SARS PLpro yeast 3%, Pf growth 48h 45%, Sm TGR block inconclusive, HCV inh 5.6µM*, HCMV antiviral 99 and Pf growth 96h -23%.
CC1CC(C)CN(S(=O)(=O)c2ccc(NC(=O)[C@@H]3CCCN3C(=O)c3cccs3)cc2)C1 (some centres undefined) was read as SARS PLpro yeast 2%, Pf growth 48h 12µM*, Sm TGR block -9%, HCV inh inconclusive, HCMV antiviral 46 and Pf growth 96h inconclusive.
O=C(COC(=O)c1ccccc1N1C(=O)C2C3CCC(C3)C2C1=O)c1ccccc1 (centres undefined) was read as SARS PLpro yeast -3%, Pf growth 48h 16%, Sm TGR block -1%, HCV inh 4%, HCMV antiviral 6 and Pf growth 96h 2.3µM*.
Cc1cc(C)c(Nc2cc(S(=O)(=O)O)c(N)c3c2C(=O)c2ccccc2C3=O)c(C)c1 was read as SARS PLpro yeast -29%, Pf growth 48h inconclusive, Sm TGR block -7%, HCV inh 13%, HCMV antiviral 3 and Pf growth 96h inconclusive.
For Cn1c(CCN2CCN(c3ccccn3)CC2)nc2cc(NS(=O)(=O)c3ccc(Cl)cc3)ccc21 the results were SARS PLpro yeast 0%, Pf growth 48h 9.3µM*, Sm TGR block -5%, HCV inh -21%, HCMV antiviral 0 and Pf growth 96h 10µM*.
`CC1CCN(C(CC(=O)c2ccccc2)C(=O)c2ccccc2)CC1` (centres undefined) gave HCV inh -10% and HCMV antiviral -86*.
For COc1ccc(-c2nc3c(c(SCC(=O)Nc4cccc(O)c4)n2)Cc2c(CO)cnc(C)c2O3)cc1 the results were SARS PLpro yeast -9%, Pf growth 48h 9.3µM*, Sm TGR block -24%, HCV inh inconclusive, HCMV antiviral -63*! and Pf growth 96h 4%.
O=C1c2cccc3cccc(c23)C(=O)N1Cc1ccccn1 was read as HCMV antiviral 1.
`Cc1nc(NC(=O)/C=C/c2ccc(Cl)cc2Cl)sc1C(=O)N(C)C` gave SARS PLpro yeast -25%, Pf growth 48h 15%, Sm TGR block 4%, HCV inh 8%, HCMV antiviral -61* and Pf growth 96h inconclusive.
ClCC1NCC(c2ccccc2Cl)c2c1[nH]c1ccccc21 (centres undefined) was read as SARS PLpro yeast -2%, Pf growth 48h inconclusive, Sm TGR block -12%, HCV inh -22%, HCMV antiviral -23 and Pf growth 96h inconclusive.
For COc1ccc(N2C(=O)C3C4C=CC(C4)C3C2=O)c([N+](=O)[O-])c1 (centres undefined) the results were SARS PLpro yeast 5%, Pf growth 48h -16%, Sm TGR block 6%, HCV inh 4%, HCMV antiviral 31 and Pf growth 96h 33%.
`O=C(CSc1ccc2nnc(-c3ccccn3)n2n1)Nc1ccc2c(c1)OCCO2` gave SARS PLpro yeast 7%, Sm TGR block 9%, HCV inh 1%, HCMV antiviral 36 and Pf growth 96h inconclusive.
